# Assay outcomes from PubChem BioAssay.
# In the library only some 7% were active in any assay of this set; here they are far more common.
# D3 antag: qHTS of D3 Dopamine Receptor Antagonist: qHTS | D(3) dopamine receptor (Homo sapiens), P35462 | D3R cells, DiscoveRx beta-arrestin luminescence, antagonist mode; stronger effect = lower value | max response, negative = inhibition, % | hit rate 2.5% among 360,000 | AID 652054, 2013; in the data active means max response below about -50%; inconclusive means no clear call, values can overlap the other calls; further: on the % scale 0 is the no-effect control and ±100 the full control effect
# Target sequence (P35462 whole entry, looked up): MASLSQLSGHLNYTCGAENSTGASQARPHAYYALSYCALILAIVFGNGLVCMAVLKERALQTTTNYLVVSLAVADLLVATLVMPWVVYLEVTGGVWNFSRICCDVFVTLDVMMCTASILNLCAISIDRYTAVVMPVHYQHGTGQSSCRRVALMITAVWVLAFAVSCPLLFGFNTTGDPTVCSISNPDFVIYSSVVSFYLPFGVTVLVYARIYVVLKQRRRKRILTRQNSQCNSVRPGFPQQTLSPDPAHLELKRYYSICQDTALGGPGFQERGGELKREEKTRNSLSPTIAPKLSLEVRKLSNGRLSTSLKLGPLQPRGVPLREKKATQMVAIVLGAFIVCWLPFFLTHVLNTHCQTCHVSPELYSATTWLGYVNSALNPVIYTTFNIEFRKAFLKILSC
#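 Cells plated overnight at 1500 cells/well, then exposed to library compounds with dopamine controls for 90 minutes at 37 degrees C. DiscoveRx reagent added for 30–60 minutes at room temperature; luminescence read, quantitative HTS format.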
# DRD3 agonist: qHTS of D3 Dopamine Receptor Agonist: qHTS | max activation, % | D3R DiscoveRx beta-arrestin cells, luminescence, 90 min | D(3) dopamine receptor (Homo sapiens), P35462 | AID 652048, 2013 | hit rate 0.58% among 410,000; in the data active means max activation above about 30%; further: 0% is about no effect
#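 Cells at 1500/well, incubated overnight, then treated with pinned compounds (dopamine as control) for 90 min at 37 degrees C. DiscoveRx reagent added for 30 - 60 minutes at room temperature; luminescence read.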
# S2 tox: Viability Counterscreen for Primary qHTS for Inhibitors of ATXN expression; S2 cells (HEK-293 line with an ATXN2-luciferase reporter) viability, CellTiter-Fluor protease fluorescence, 24 h; Potency, µM (series often up to 56.7 µM), most hits filed as cytotoxic; hit rate 0.49% among 400,000; AID 651635, 2014; further: potency means the concentration at half of the fitted maximal effect; nearly all actives have a fitted effect of over 40% in size
# a7 integrin act: qHTS for Activators of Integrin-Mediated Alleviation for Muscular Dystrophy | alpha7betagal myoblasts, beta-gal FDG fluorescence, 48 h | Potency, µM (top dose mostly 38.3 µM), for the others: top-dose activation, hits mostly activators | hit rate 0.064% among 350,000 | AID 624291, 2012;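 further: potency means the concentration at half of the fitted maximal effect; 100% = response of the positive control SU9516; nearly all actives have a fitted effect of over 60% in size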
#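 Alpha7betagal+/- myoblasts (passage 13) were plated 16-24 hr, then exposed to compounds (1:260 dilution of DMSO stock) for 48 hours at 37C. After MPER lysis, β-galactosidase reporter activity was read as FDG fluorescence (ex 480/em 540) after 30 minutes.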
# ATXN2 expr inh: Primary qHTS for Inhibitors of ATXN expression. hit rate 0.72% among 360,000. HEK-293 ATXN2-luciferase reporter, luminescence, 24 h. Potency, µM (doses to about 57 µM), for the others: at the top dose activity change, negative = inhibition, usual class: inhibitors; further: potency means the concentration at half of the fitted maximal effect; on the % scale 0 is the no-effect control and ±100 the full control effect; nearly all actives have a fitted effect of over 55% in size
#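 ATXN2-luciferase reporter cells (luciferase flanked by upstream and downstream ATXN2 gene portions) were treated 24 h at 37 °C with compounds at up to 57 uM. SteadyGlo luminescence gave expression; GF-AFC fluorescence gave viability.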
# IL-1B inflam inh: qHTS for Inhibitors of Inflammasome Signaling: IL-1-beta AlphaLISA Primary Screen | THP-1 LPS/ATP IL-1B secretion, AlphaLISA, 16 h; stronger effect = lower value | activity change, % at 57.5 µM | hit rate 4.7% among 360,000 | AID 743279, 2014; in the data active means activity change below about -50%; inconclusive means mostly about -30% to -49%; further: on the % scale 0 is the no-effect control and ±100 the full control effect
#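 THP-1 cells pretreated 1 hr with compounds (up to 57.5 uM final), then stimulated with LPS (250 ng/mL final) plus ATP (1.25 mM final); secreted IL-1B measured by AlphaLISA after 16 hr, decreased signal indicating inhibition.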
# * hit, by the source's call; i = inactive; ? = inconclusive; / = no result shown; ! = repeats disagree; [ ] = remark or other dose. Unless noted, the call rests on the fitted dose curve; in most records, active means well fitted curve in the direction sought with a large enough effect; inconclusive means small, poorly fitted or top-dose-only effect, or another doubt; inactive means no such curve, though single readings can be large; an effect the other way counts as inactive or inconclusive.
SMILES,D3 antag,DRD3 agonist,S2 tox,a7 integrin act,ATXN2 expr inh,IL-1B inflam inh
CN1CCN(c2ccccc2NC(=O)c2ccc(-c3ccc(Cl)c(Cl)c3)o2)CC1,15.1,-17.6,?,0.0%,?,-77.7*
CCC(=O)[C@@H](C)[C@@H](O)[C@H](C)C[C@@H](C)C1OC(=O)C[C@@]2(O)CC=C(C)C(O2)C(C)=CCCC[C@H](O[C@H]2C[C@@H](OC(N)=O)[C@H](O)[C@@H](C)O2)C=C[C@H](C)C[C@H]1C (some centres undefined),10.4,-10.1,14.1µM*,/,-54.3%,-21.5
COc1ccc(CN2CCN(C(=O)COc3ccccc3)CC2)c(OC)c1,/,-17.2,i,/,-15.5%,/
O=C1NCN(c2ccccc2)C12CCN(C(c1nnnn1C1CCCCC1)C1CC1)CC2 (centres undefined),-19.2,-6.3,?,/,-31.5%,-16.4
CN1CCc2cccc(Cl)c2CC1,-78.3*,-71.1,i,/,-6.4%,15.5
Cc1ccc(OCC(=O)N2CCN(Cc3ccc4c(c3)OCO4)CC2)cc1C,-0.5,-2.8,i,?,-11.5%,-7.7
Clc1ccc(OCC#CCN2CCCC2)cc1,-55.5*,-31.4,i,-38.0%,15.6%,-11.4
CC(=O)OCC12CC(OC(=O)CC(C)C)C(C)=CC1OC1C(O)C(OC(C)=O)C2(C)C12CO2 (centres undefined),-11.3,-17.7,?,?,-71.1%,-83.2*
C[C@]12CCC3C(CCC4=CC(O)CC[C@@]43/C=N/O)C1(O)CCC2C1=CC(=O)OC1 (some centres undefined),-9.3,0.9,i,0.2%,?,-71.3*
O=C(COc1ccc2ccccc2c1)N1CCN(C2CCN(Cc3ccccc3)CC2)CC1,-23.1,-8.8,i,-25.5%,-21.8%,-18.9
Cc1ccsc1C(=O)C1CCCN(Cc2ccccc2O)C1 (centres undefined),-52.8*,-14.8,i,8.7%,-21.1%,-17.7
C=C(C)[C@@]12OC3(c4ccccc4)O[C@@H]1C1[C@@H]4O[C@]4(CO)[C@@H](O)[C@]4(O)C(=O)C(C)=C[C@H]4[C@@]1(O3)[C@H](C)[C@H]2OC(=O)/C=C/C=C/c1ccccc1 (some centres undefined),-61.3*,-6.3,?,-57.8%,-9.7%,97.4
CC12CCC3C(CCC4(O)CC(O)CCC34C=NO)C1(O)CCC2C1=COC(=O)C1 (centres undefined),2.1,3.0,?,12.4%,?,-104.1*
Clc1ccccc1CN1CCN(c2ccccc2Cl)CC1,-83.1*,-30.3,i,1.9%,-17.5%,25.1
CN1CCCC(C(=O)c2ccc(-c3ccccc3)cc2)C1 (centres undefined),-1.2,0.1,i,-42.7%,/,-12.5
O=C(Nc1ccc(Br)cc1C(=O)c1ccccc1Cl)c1ccccc1F,/,-8.1,/,/,/,/
CCN(CC)P(=O)(NC(=O)C(Cl)(Cl)Cl)N(CC)CC.[Cl-].[Cl-].[Cl-].[Nd+3],1.4,1.7,?,0.0%,7.5%,10.8
O=C(COc1ccc(Br)cc1)N1CCN(Cc2ccc3c(c2)OCO3)CC1,-29.0,-12.7,i,?,-13.4%,-59.6*
CNCC(=O)c1ccc(O)c(O)c1,/,61.5*,?,/,5.7%,/
C[C@H]1O[C@@H](OC2CC[C@]3(C=O)[C@H]4CC[C@]5(C)[C@@H](C6=CC(=O)OC6)CC[C@]5(O)[C@@H]4CC[C@]3(O)C2)CC2OC(C)(C)OC21 (some centres undefined),34.4,1.4,?,-13.0%,/,-92.7*
COC(=O)C1=C(c2cccc(OC)c2OC)C[C@@H]2CC[C@H]1N2C(=O)NCCO,-9.4,-12.3,i,21.9%,7.0%,11.7
CCCCn1c(O)c(C(C)=NCCCN(CC)CC)c(=O)[nH]c1=O,?,-2.9,i,-7.8%,2.3%,-3.1
O=c1oc2cccnc2n1CCS(=O)(=O)c1ccc(F)cc1,-0.7,7.2,i,-63.8%,28.7%,-66.2*
Cc1cnc(SCc2ccccn2)nc1C1CCCN(C(=O)c2cccc(-c3cccc(F)c3)c2)C1 (centres undefined),/,/,31.6µM*,/,/,/
O=[N+]([O-])c1cc(F)c(N2CCCCC2)cc1Br,7.0,17.6,i,10.5%,7.3%,22.2
SMILES,D3 antag,DRD3 agonist,S2 tox,a7 integrin act,ATXN2 expr inh,IL-1B inflam inh
O=[N+]([O-])c1ccc(NCc2ccc(Cl)cc2)c2ccncc12,0.0,1.6,?,-21.9%,-10.1%,-57.1*
O=C(Nc1ccc(F)cc1)Oc1ccc[nH]c1=O,6.6,1.7,?,-6.1%,/,?
CCN1CCN(c2ccc(NC(C)=O)cc2Cl)CC1,-6.9,-8.3,i,13.8%,3.3%,2.9
COc1ccc(-c2nc3ccc(Br)cn3c2CC(=O)N2CCCC2)cc1OC,-52.0*,-8.3,i,/,5.7%,4.1
NC(=O)CN1CC(O)CC1=O (centres undefined),/,-11.2,/,/,/,/
C[C@]12CCC(=O)C=C1CC[C@@H]1[C@@H]2CC[C@@]2(C)[C@H]1CC[C@]2(C)O,7.5,12.7,i,/,-2.5%,35.4
CCCCN=C[C@]12CCC(O)CC1(O)CCC1[C@@H]2CC[C@]2(C)[C@H](C3C=CC(=O)O3)CCC12O (some centres undefined),2.9,-6.7,i,?,?,-76.5*
COc1cc(CC(C)N)cc(OC)c1OC (centres undefined),/,13.2,?,/,9.3%[116 µM],/
Ic1ccccc1CN[C@@H]1C2CCN(CC2)[C@@H]1C(c1ccccc1)c1ccccc1,-14.8,0.0,22.4µM*,/,?,-50.3*
COc1ccc(C(=O)C2CCCN(CC3CCCCC3)C2)cc1OC (centres undefined),0.0,4.0,i,/,-5.2%,-11.2
O=C(Cc1ccccc1)N1CCN(C2CCCC2)CC1,-71.8*,-3.8,i,5.4%,3.4%,21.7
COc1ccc(Cl)cc1C(=O)C1CCCN(CCO)C1 (centres undefined),-50.0*,-26.7,?,-12.9%,-6.4%,16.7
CNC(=O)O/N=C/c1nn(C(=O)C(C)(C)C)cc1Br,6.4,6.5,i,8.7%,-6.3%,17.6
CCCCC[C@H]1CCCCC[C@@H](O)C[C@@H](O)[C@@H](O)/C=C/C(=O)O1,-3.5,-3.1,i,/,2.2%,-0.7
OCCN1C2CCC1CC(O)(c1ccc(F)cc1)C2 (centres undefined),-68.3*,-22.4,i,22.3%,-7.6%,-8.1
CC(C)N1CC=C(c2c[nH]c3ccccc23)CC1,-57.6*,-20.9,i,9.7%,-8.0%,4.3
Brc1ccc(CN2CCNCC2)s1,?,-15.1,i,-6.1%,-5.8%,-2.3
Cc1ccc(NC(=O)Cn2cc(C(=O)c3ccccc3)c3ccccc32)c(C)c1,/,4.5,/,/,/,/
CCCCCCCCCCCC[N+](C)(C)CCOc1ccccc1,/,-25.0,?,/,31.6µM*,/
